# Screening results from PubChem BioAssay.
# Rows were chosen to be rich in hits. Some 2.2% of all compounds tested hit in one or more screens of this group.
# IL1B cytotox: toxic to HUVEC cells under IL-1B stimulation; cell count reduction, % at 2 µM; HUVEC cell count loss, Hoechst imaging, IL-1B stimulated; 0.41% of 94,000 active;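 active means cell count reduction more than 3 SD above the screen-wide mean, cut at about 70% in these data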;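 further: normalized per plate to untreated control cells as the no-loss baseline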
# IL1B NFkB inh: blocks IL-1B driven NFkB nuclear translocation in HUVEC cells; HUVEC IL-1B NFkB p65 nuclear translocation imaging; inhibition, % at 2 µM; 0.43% of 94,000 active; AID 796;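 active means inhibition above about 30% together with a positive call from visual inspection of the well image, limit read from the data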;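 further: nuclear over cytoplasmic p65 intensity ratio measured by imaging; 0% = IL-1B stimulated DMSO wells and 100% = unstimulated DMSO wells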
# PLK1 inh: inhibitors of human PLK1 kinase | P53350 | recombinant PLK1 kinase, TR-FRET peptide phosphorylation | inhibition, % at 10 µM | 0.53% of 97,000 active | AID 619;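 active means inhibition of 50% or more in the single-concentration screen; inactive means inhibition below 50%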;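 further: 0% = DMSO max control and 100% = H-89 dihydrochloride min control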
# Pyk2 oligo antag: blocks oligomerization of human Pyk2 in cells; AID 1347419; Q14289; 0.83% of 99,000 active; z-score (the deposit names both 25 µM and 10 µM); Q293 cells, Pyk2 FERM NanoBiT luminescence; stronger effect = lower value;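 active means Z-score of -3 or lower, scaled per plate to the spread of control and sample wells; inactive means z-score above -3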;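 further: negative z-score means lost luminescence so less FERM oligomerization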
# Target sequence (Q14289 whole entry, looked up): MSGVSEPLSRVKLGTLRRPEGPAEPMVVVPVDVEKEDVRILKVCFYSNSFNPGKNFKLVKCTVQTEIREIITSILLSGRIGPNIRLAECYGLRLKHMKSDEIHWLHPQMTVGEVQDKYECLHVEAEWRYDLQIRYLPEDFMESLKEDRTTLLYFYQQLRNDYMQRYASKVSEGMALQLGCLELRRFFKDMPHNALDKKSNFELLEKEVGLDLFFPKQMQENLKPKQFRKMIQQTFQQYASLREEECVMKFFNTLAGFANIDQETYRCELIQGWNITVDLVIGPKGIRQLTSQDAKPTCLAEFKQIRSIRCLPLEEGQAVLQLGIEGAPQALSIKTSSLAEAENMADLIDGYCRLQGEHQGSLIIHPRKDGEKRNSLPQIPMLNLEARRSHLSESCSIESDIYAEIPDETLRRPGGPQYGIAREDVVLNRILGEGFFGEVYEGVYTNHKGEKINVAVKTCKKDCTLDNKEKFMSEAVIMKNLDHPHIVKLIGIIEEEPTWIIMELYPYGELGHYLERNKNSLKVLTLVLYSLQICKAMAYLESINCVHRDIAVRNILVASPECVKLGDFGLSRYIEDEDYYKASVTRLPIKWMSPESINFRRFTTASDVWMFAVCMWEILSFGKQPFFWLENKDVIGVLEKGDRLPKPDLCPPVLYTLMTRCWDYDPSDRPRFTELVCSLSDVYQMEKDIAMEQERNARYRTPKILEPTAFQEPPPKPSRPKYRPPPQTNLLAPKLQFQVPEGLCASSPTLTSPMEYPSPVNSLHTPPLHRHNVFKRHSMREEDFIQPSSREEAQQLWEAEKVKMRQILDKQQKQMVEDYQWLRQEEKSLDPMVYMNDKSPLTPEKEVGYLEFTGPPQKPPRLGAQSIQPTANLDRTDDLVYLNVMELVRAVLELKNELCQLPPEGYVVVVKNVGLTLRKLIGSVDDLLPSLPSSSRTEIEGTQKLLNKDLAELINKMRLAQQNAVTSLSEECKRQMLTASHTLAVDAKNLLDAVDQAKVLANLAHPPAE
# IL1B NFkB pot: enhances IL-1B driven NFkB nuclear translocation. HUVEC IL-1B NFkB p65 nuclear translocation imaging. AID 819. 0.3% of 94,000 active. activation, % at 2 µM;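 active means activation above 40%, about the mean plus 3 SD, also judged a hit on visual image review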;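 further: percent activation is computed from the nuclear over cytoplasmic p65 intensity ratio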
# PLK1 PBD inh: inhibitors of human Plk1 polo box domain binding; Plk1 PBD phosphopeptide binding, fluorescence polarization; P53350; AID 693; 0.13% of 97,000 active; inhibition, %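 (tested at about 20 µM)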; in the data active means inhibition above about 34%, passing the limit was not always enough
# The depositor's hits bear a star; . = not tested or not shown.
SMILES,IL1B cytotox,IL1B NFkB inh,PLK1 inh,Pyk2 oligo antag,IL1B NFkB pot,PLK1 PBD inh
CC(C)NC(=O)c1nc2ccccc2s1,74*,3,-9,0,-3,16
CCN(CC)S(=O)(=O)c1ccc2oc(Nc3ccc4c(c3)OCCO4)nc2c1,5,-9,-3,-3.5*,9,2
CC(C)n1c(SCC(=O)Nc2nc3ccccc3s2)nc2c1c(=O)n(C)c(=O)n2C,6,7,-8,-3.7*,-7,-17
O=C(CCCC(=O)N(CC(=O)NC1CCCC1)C1CCCC1)Nc1ccccn1,-12,-10,-4,0.6,10,0
COCc1nnc(NS(=O)(=O)c2ccc(Br)cc2)s1,3,4,-5,0.35,-4,-1
Cc1cc2nc(C3CCN(CC4COc5ccccc5O4)CC3)[nH]c2cc1C (configuration not stated),-2,-2,-10,-0.43,2,6
COc1cccc(OC)c1C(=O)NN1CCCCC1,-30,-3,-13,0.62,3,-4
Cc1ccc(CN(c2ccc(C(=O)Nc3cccnc3)cc2)S(C)(=O)=O)cc1,-29,-9,1,-0.69,9,13
Cc1cccn2c(=O)c3cc(C(=O)NCCCN4CCCC4=O)n(C)c3nc12,-32,-5,-8,0.84,5,-10
CSc1nc(C)cc(OCCNS(=O)(=O)c2ccc(C)cc2)n1,-8,-14,-4,-0.63,14,-16
CC1(C)C2CCC1(CS(=O)(=O)Nc1ccc(S(=O)(=O)N3CCCCC3)cc1)C(=O)C2 (configuration not stated),.,.,.,0.69,.,.
COCCNC(=O)c1cn(C)c2ccc(S(=O)(=O)N(C)C3CCCCC3)cc2c1=O,.,.,62*,.,.,-10
N=C1N(/N=C/c2ccccc2)C(=Nc2ccccc2)C(=S)N1c1ccccc1,-42,-39,-8,-0.28,39,-3
c1ccc(C(c2nnnn2C2CCCC2)N2CCN(c3ccccc3)CC2)cc1 (configuration not stated),11,-17,-10,-2.1,17,-9
Cc1csc(NC(=O)c2ccco2)n1,-24,-44,-5,0.81,44*,-2
O=C(Nc1ccc(N2CCOCC2)cc1)c1ccc2nc(-c3ccco3)c(-c3ccco3)nc2c1,11,-29,-11,-2.5,29,35
Cc1ccc(C(C)C)c(OCCNS(C)(=O)=O)c1,84*,10,-2,-0.62,-10,-2
COc1ccc(S(=O)(=O)N2Cc3ccccc3CC2C(=O)Nc2nccs2)cc1 (configuration not stated),-10,10,-6,-0.54,-10,-14
Cc1sc(NC(=O)c2ccco2)c(C(c2cccnc2)N2CCCC2)c1C (configuration not stated),3,4,-8,-1.8,-5,-24
O=C(NC(NC(=S)Nc1ccccc1)C(Cl)(Cl)Cl)c1cccc(Cl)c1 (configuration not stated),51,1,-11,-2.7,-1,9
CC(C)N(CCNC(=O)c1cn(C)c2ccc(S(=O)(=O)N(C)C)cc2c1=O)Cc1ccccc1,.,.,59*,.,.,-2
Cc1nc2ccc(NC(=O)c3cc(S(=O)(=O)N4CCOCC4)ccc3C)cc2s1,7,-8,-4,-0.2,8,-26
N#Cc1c(N)nc(SCc2ccncc2)c(C#N)c1-c1cccs1,.,.,.,-3.9*,.,.
CCC(=O)Nc1nc(=S)ss1,20,7,-12,0.66,-7,-8
CCc1nc(N)c(C#N)c(-c2ccc(O)c(OC)c2)c1C,-2,-8,-4,-1.2,8,-24
SMILES,IL1B cytotox,IL1B NFkB inh,PLK1 inh,Pyk2 oligo antag,IL1B NFkB pot,PLK1 PBD inh
N#Cc1c(-n2cccc2/C=N/O)sc2c1CCCC2,13,8,-10,-0.63,-8,0
CCOC(=O)c1nn(-c2ccccc2)c(-c2ccccc2)c1C(=O)c1ccccc1,6,-6,-7,-3.5*,6,-7
CCCn1c(=O)c(C(=O)NCc2ccccn2)c(O)c2ccccc21,85*,0,-15,-1.5,0,5
CCn1nccc1C(=O)Nc1ccc(Cl)cn1,2,-24,-9,0.11,25,-12
CCOC(=O)c1c(C)n(C)c2ccc(OC)c(NC(=O)CN3CCN(Cc4ccccc4)CC3)c12,-13,7,8,0.14,-7,-1
Nc1nc(C2CCCN2S(=O)(=O)c2ccc(Cl)cc2)cs1 (configuration not stated),-28,-23,-18,-3.2*,23,0
CC(C)(C)C(=O)NCCN1CCN(C(=O)C(C)(C)C)CC1,-2,-3,-14,1.1,3,-8
CCCN1/C(=C2/SC(=S)N(CC)C2=O)C=Cc2ccccc21,-7,-23,30,-3.1*,23,-7
Cc1ccc(CSc2nnc(-c3ccncc3)n2CC2CCCO2)cc1 (configuration not stated),1,1,-17,0.24,-1,-25
Cc1cc(C)cc(N(C(C)C(=O)NCCC2=CCCCC2)S(C)(=O)=O)c1 (configuration not stated),7,-12,-8,-1.4,12,-7
CC(=O)Nc1cc(OC(C)=O)c2nonc2c1OC(C)=O,46,-9,5,-0.26,9,54*
COc1ccc(N2C(=O)c3ccccc3NC2c2ccc(OC)c(CSc3ccccn3)c2)cc1 (configuration not stated),-53,-7,-4,-3.2*,7,17
O=c1c2[nH]c3ccccc3c2ncn1Cc1cccnc1,1,-50,-5,0.84,50*,-1
CCNC(=S)N1CCN(CCN=CC2=C(O)CC(c3ccco3)CC2=O)CC1 (configuration not stated),4,8,-12,1.4,-8,-18
COc1ccc2c(c1)N(C)C(=O)CC(c1ccccc1)=N2,-11,-13,-11,-0.99,13,5
Cc1ccc(/C=N/N2CCN(Cc3ccc(Cl)cc3)CC2)o1,-1,-17,-7,0.16,17,-3
Fc1ccc(C(c2nnnn2Cc2cccs2)N2CCN(c3ccccc3)CC2)cc1 (configuration not stated),-40,-32,-8,-3.5*,32,-3
CCc1ccc(NC(=O)C2(c3ccccc3)CC2(Cl)Cl)cc1 (configuration not stated),-4,-3,-7,-3.1*,3,-23
CC(Nc1ccc(Cl)cc1)c1cc(Cl)ccc1O (configuration not stated),-18,-9,-7,-0.73,9,9
Cc1ccc(-c2nc(CS(=O)CC(=O)NCCN3CCCC3)c(C)o2)cc1 (configuration not stated),.,.,63*,.,.,0
C=CCc1cc(C=O)cc(OC)c1OCc1ccc(Cl)cc1,93*,0,27,-0.27,0,6
COc1cc(/C=C/C(=O)OCC(=O)Nc2ccc3c(c2)OCCO3)ccc1OCC#N,.,.,.,1.9,.,.
COc1cc(-c2nnc(SCC(=O)c3ccc(C)cc3)o2)cc(OC)c1OC,25,42*,-7,-0.85,-42,-6
CN1CCN(c2ccc(Cl)cc2NC(=O)c2ccc(S(=O)(=O)N(C)C)cc2)CC1,-22,4,0,0.95,-4,-45
